# Bioassay records (PubChem)
# An excerpt weighted towards active compounds, which were near 2% of everything screened.
# CHRM4 PAM – human M4 muscarinic receptor positive allosteric modulators, primary screen, CHO-K1 cells, Fluo-8 calcium fluorescence | CHO-K1 hM4/Gqi5, ACh EC20; 0% = ACh EC20, 100% = maximal ACh | AID 624126, 2012 | 360,000 compounds, 0.4% hits | activation, % at 3 µM;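 active = activation above its plate's cutoff, the mean activation of sample wells plus 3 SD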
# Target sequence (P08173 whole entry, looked up): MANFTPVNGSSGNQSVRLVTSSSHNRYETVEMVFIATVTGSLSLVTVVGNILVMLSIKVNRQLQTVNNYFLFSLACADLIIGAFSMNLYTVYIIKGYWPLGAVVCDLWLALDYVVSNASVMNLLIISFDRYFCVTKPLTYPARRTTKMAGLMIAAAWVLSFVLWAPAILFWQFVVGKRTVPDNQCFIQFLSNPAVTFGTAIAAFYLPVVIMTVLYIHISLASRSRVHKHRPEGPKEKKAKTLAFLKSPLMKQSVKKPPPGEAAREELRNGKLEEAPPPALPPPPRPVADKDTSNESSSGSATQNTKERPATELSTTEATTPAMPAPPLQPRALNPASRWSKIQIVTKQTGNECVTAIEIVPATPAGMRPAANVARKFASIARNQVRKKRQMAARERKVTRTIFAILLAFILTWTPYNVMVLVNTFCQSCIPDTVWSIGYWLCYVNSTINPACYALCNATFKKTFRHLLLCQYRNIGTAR
# CHRM4 antagonist – human M4 muscarinic receptor antagonists, primary screen, CHO cells, Fluo-8 calcium fluorescence; inhibition, % at 3 µM; 360,000 compounds, 0.73% hits; CHO-hM4 cells, ACh EC80; Muscarinic acetylcholine receptor M4 (Homo sapiens), P08173; AID 624125, 2012;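 active = inhibition above its plate's cutoff, the mean inhibition of sample wells plus 3 SD, cut at about 27% in these data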;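 note: 0% = acetylcholine EC80 with DMSO and 100% = DMSO without agonist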
# CHO-K1 Ca PAM – nonselective calcium activators in parental CHO-K1 cells, primary screen, counter-screen for M1 PAM project, cell-based, Fluo-8 calcium fluorescence, full deck, 1536-well; 360,000 compounds, 0.02% hits; activation, % at 3 µM; ATP EC20; 0% at ATP EC20, 100% at ATP max;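 active = activation above the run cutoff, the mean activation of all test compounds plus 3 SD, cut at about 40% in these data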;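 note: peak over basal fluorescence ratio in a 140 s read after ATP addition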
# CHO-K1 Ca ag – counter-screen for M1 agonists: effect in parental CHO-K1 cells; Fluo-8 calcium fluorescence; scaled to maximal ATP response, vehicle zero; activation, % at 3 µM; 360,000 compounds, 0.48% hits; in the data active = activation above about 15%;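 note: untransfected CHO-K1 host cells lacking M1 receptor as counterscreen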
# M4 ag – human M4 muscarinic receptor agonists, primary screen, CHO-K1 cells, Fluo-8 calcium fluorescence; activation, % at 3 µM; Muscarinic acetylcholine receptor M4 (Homo sapiens), P08173; CHO-K1 hM4/Gqi5; vehicle 0%, full acetylcholine response 100%; 360,000 compounds, 0.14% hits;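 active = activation above the run mean over all test wells plus 3 SD, cut at about 32% in these data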;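 note: peak over basal fluorescence ratio per well then scaled between controls; 0% = DMSO wells and 100% = acetylcholine at EC100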
# CHO-K1 Ca antag – counter-screen for M1 antagonists: effect in parental CHO-K1 cells; AID 602250; 360,000 compounds, 0.6% hits; ATP-induced calcium, Fluo-8 fluorescence; inhibition, % at 3 µM;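 active = inhibition above a per-plate cutoff, the plate's mean sample inhibition plus 3 SD, cut at about 24% in these data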;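 note: 0% = DMSO plus EC80 ATP and 100% = DMSO alone without ATP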
# * = called active by the depositor; · = no result given.
SMILES,CHRM4 PAM,CHRM4 antagonist,CHO-K1 Ca PAM,CHO-K1 Ca ag,M4 ag,CHO-K1 Ca antag
COc1ccc(N(C)S(=O)(=O)c2cccc(C(=O)OCC(=O)c3c(N)n(C)c(=O)n(C)c3=O)c2)cc1,-16,38*,-16,21*,31,8
O=C(NCCN1CCN(Cc2ccccc2)CC1)Nc1cc(Cl)cc(Cl)c1,-53,43*,6,14,45*,9
Cc1cc(CN(C)C(=O)c2cc(COc3ccc4ncccc4c3)on2)on1,-24,19,3,13,12,9
O=C(CN1CCN(c2ccccc2)CC1)Nc1cccc(C(F)(F)F)c1,8,-7,-15,0,0,0
COc1ccc(C2=NOC(C(=O)Nc3ccc4c(c3)OCO4)C2)cc1 (stereo not drawn),4,-7,-13,0,1,-5
CCC1Sc2ccc(S(=O)(=O)Nc3ccc(OC)c(OC)c3)cc2NC1=O (stereo not drawn),-5,6,-6,12,16,34*
Cc1ccccc1OCCC(=O)OCC(=O)c1c(N)n(CC(C)C)c(=O)n(C)c1=O,-15,17,-12,15*,23,24*
Cc1oc(-c2cccc3ccccc23)nc1CN1CCN(c2ncnc3ccccc23)CC1,-15,5,11,23*,11,-2
COCCCNC1=C(Cl)C(=O)c2ccccc2C1=O,-4,8,11,0,1,-8
COC1=C(OC)c2ccccc2C(C(=O)O)N/C1=C(/C)Nc1ccncc1 (stereo not drawn),-4,29*,9,0,1,-3
CSc1ccc2c(c1)C(N1CCN(C)CC1)Cc1ccc(F)cc1S2 (stereo not drawn),-16,43*,9,1,29,1
CCC1Sc2ccc(S(=O)(=O)Nc3ccc(OC)cc3)cc2NC1=O (stereo not drawn),0,-6,13,18*,18,-4
Cc1sc[n+](CC(=O)c2ccc(Br)cc2)c1C,-4,3,3,1,0,-8
CN(C)CCNc1ncnc2oc(-c3ccccc3)c(-c3ccccc3)c12,-7,-3,9,16*,16,8
CCCCCNC(=O)C(c1cc2ccccc2o1)n1c(=O)c(-c2ccco2)nc2ccccc21 (stereo not drawn),27*,-11,·,·,1,·
Cc1ccccc1C(=O)Nc1cccc(C(=O)Nc2ccccc2C(=O)O)c1,2,13,-21,0,-1,26*
Cc1ccnc(NC(=O)CCNC(=O)c2ccc(Br)cc2)c1,0,2,0,0,0,-9
O=C(C1COc2ccccc2O1)N1CCn2c(nc3ccccc32)C1 (stereo not drawn),3,-13,14,2,6,-9
O=C(CN1CCN(Cc2ccccc2)CC1)Nc1cccc(C(F)(F)F)c1,9,11,-8,0,1,26*
COc1cccc(C2SCC(=O)N2c2ccc(Cl)cc2)c1OC (stereo not drawn),-36,59*,-4,0,-3,0
COc1ccc(NC(=O)CC2C(=O)N(Cc3ccccc3)C(=S)N2CCN2CCOCC2)cc1 (stereo not drawn),10,-7,25,3,5,-19
CCOc1ccsc1C(=O)O,-6,4,-27,1,-1,30*
CN1C(=O)N(C)C2(c3ccccc3)N(C)C(=O)NC12c1ccccc1 (stereo not drawn),17,2,-9,0,1,17
COc1cc(C)c(Cl)cc1S(=O)(=O)NCC1CCCO1 (stereo not drawn),-1,1,22,2,0,-7
COC(=O)c1ccc2nc(-c3cccc(Br)c3)c(Cc3ccsc3)n2c1,21*,-15,20,0,0,-31
SMILES,CHRM4 PAM,CHRM4 antagonist,CHO-K1 Ca PAM,CHO-K1 Ca ag,M4 ag,CHO-K1 Ca antag
O=S(=O)(Nc1nc2ccccc2nc1Cl)c1ccccc1,7,-1,17,0,1,-7
CCN(CC)C(=O)c1sc(N)c(C#N)c1C,-4,12,7,0,1,-2
CC(C)(CO)NCC(=O)Nc1cc(C(F)(F)F)cc(NC(=O)CNC(C)(C)CO)c1Cl,21*,6,4,0,1,3
S=C(NCc1ccccc1)Nc1cccc2cnccc12,-12,14,-23,10,11,4
CC1([N+](=O)[O-])COC2(OC1)C(=O)Nc1ccccc12 (stereo not drawn),-18,48*,1,1,0,-15
O=c1cccc2n1Cc1cc3ccccc3nc1-2,26*,2,21,0,3,-15
CCc1cccc(Nc2c([N+](=O)[O-])cc(C(=O)N3CC(=O)Nc4ccccc43)cc2[N+](=O)[O-])c1,9,-4,29,0,-1,-6
Cc1ccc(NC(=S)NCCc2ccccc2)c(C)c1,-4,8,18,1,-1,-9
COc1ccccc1N(CC(=O)NCc1ccccc1)C(=O)CCC(=O)Nc1nccs1,2,2,13,1,1,-12
CN1CCC(C2(O)c3ccccc3CCc3ccccc32)CC1,-37,52*,12,0,1,-2
CCOC(=O)c1[nH]c(C)c(/C(O)=C2\C(=O)C(=O)N(CCCN3CCOCC3)C2c2cccnc2)c1C (stereo not drawn),6,6,11,19*,0,0
Cc1cc2cc(CNC(=O)c3ccc4c(c3)OCO4)ccc2n1C,-5,6,6,1,6,-14
CCOC(=O)N1N=C(c2ccccc2)CC1(O)C(F)(F)F (stereo not drawn),23,-12,18,0,1,-13
COc1ccc(C(=O)/C=C/c2ccccc2)c(OC)c1,-1,5,13,0,0,-2
CN(C(=O)C(Cl)Cl)C1CC2C=CC1C2 (stereo not drawn),1,-7,21,16*,0,-8
Cc1c(NS(=O)(=O)c2cccs2)cccc1-c1nc2cccnc2s1,-2,-7,19,4,7,-5
COc1ccc2nc(NC(=O)Nc3ccccc3)sc2c1,-18,43*,-10,7,18,19
